A1 inh: inhibitors of the anti-apoptotic protein A1, read as caspase activation; MEF A1-2A-BIM cells, Caspase-Glo 3/7 luminescence, 3 h; percent of clofoctol response, vehicle zero; caspase activation, % (test concentration not listed); 330,000 compounds, 0.066% hits; AID 2462;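 active means over half of replicate activation scores above 10%, or exactly half above 10 with the replicate mean above 10; inconclusive means replicate mean below 10 yet half the replicates above 10; inactive means over half of replicates below 10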
Mot1-301 SUMO: inhibitors of SUMOylation pathway: yeast Mot1-301 growth rescue. 320,000 compounds, 1% hits. AID 2716. growth rescue, % at 18.8 µM. S. cerevisiae Mot1-301 growth rescue, ATP luminescence, 38.5C; percent above DMSO median, 100 means doubled;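 active means every valid replicate shows activation above 250% relative to neutral control wells; inactive means the rest, any valid replicate at or below 250%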
AHR activator: activates the human aryl hydrocarbon receptor | P35869 | AHR-responsive luciferase reporter cells, luminescence | activation, % at 5 µM | 320,000 compounds, 2.5% hits; in the data active means activation above about 47%
Efflux pump inh: antifungal efflux pump inhibition, Nile Red retention. S. cerevisiae Candida pump triplex. inhibition, % at 10 µM. 330,000 compounds, 0.44% hits. AID 485275;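 active means plate passing quality check with inhibition over a set limit, or well fluorescence over plate mean plus 4 SD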;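 further: Nile Red retained in pooled yeast measured as flow cytometry median fluorescence; higher means more Nile Red kept so more efflux inhibition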
VLA-4 inh: inhibition in a human VLA-4 binding assay; VLA-4 expressing cells, ligand binding flow cytometry; AID 2557; inhibition, % (about 7 µM as worked out from the volumes in the protocol); P13612; 330,000 compounds, 0.2% hits; in the data active means inhibition above about 50%
Target sequence (P13612 whole entry, looked up): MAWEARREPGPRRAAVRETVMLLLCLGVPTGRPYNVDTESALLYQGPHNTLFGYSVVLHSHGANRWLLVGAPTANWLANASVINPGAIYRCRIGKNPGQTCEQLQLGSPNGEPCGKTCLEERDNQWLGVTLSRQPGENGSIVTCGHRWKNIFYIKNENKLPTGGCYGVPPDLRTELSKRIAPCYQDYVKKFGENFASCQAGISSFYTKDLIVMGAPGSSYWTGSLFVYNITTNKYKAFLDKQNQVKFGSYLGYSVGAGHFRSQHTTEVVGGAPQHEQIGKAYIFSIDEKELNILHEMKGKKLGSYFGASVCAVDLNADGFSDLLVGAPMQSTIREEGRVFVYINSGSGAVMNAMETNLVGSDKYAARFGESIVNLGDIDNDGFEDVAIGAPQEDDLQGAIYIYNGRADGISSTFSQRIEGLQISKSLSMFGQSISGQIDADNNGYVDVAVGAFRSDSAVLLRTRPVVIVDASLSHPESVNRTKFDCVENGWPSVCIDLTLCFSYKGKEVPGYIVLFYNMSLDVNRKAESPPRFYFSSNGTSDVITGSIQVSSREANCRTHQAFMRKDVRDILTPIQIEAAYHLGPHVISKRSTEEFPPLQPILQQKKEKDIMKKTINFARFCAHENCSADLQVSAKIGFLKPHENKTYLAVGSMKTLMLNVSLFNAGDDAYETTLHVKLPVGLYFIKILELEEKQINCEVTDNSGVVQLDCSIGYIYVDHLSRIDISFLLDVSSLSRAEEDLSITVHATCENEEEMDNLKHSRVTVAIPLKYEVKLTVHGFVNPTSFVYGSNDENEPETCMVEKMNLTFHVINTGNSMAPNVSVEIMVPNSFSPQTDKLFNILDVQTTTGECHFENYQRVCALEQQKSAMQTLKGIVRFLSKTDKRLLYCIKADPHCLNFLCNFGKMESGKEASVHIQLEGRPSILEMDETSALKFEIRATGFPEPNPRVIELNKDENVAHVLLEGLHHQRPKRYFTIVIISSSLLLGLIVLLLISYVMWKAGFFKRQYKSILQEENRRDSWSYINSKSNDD
ALR inh: human ALR oxidase inhibition via reduced H2O2. P55789. purified ALR, DTT oxidation, H2O2 HRP-luminol luminescence. inhibition, % (no concentration beside the values). 290,000 compounds, 3.8% hits;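 active means mean replicate inhibition above about 79%, with every replicate also reaching it, limit read from the data; inconclusive means only one of the two criteria met; inactive means mean below limit and not every replicate reaching it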
Mot1 SUMO dose: inhibits SUMO pathway, affecting Mot1-301 yeast growth; shares compounds with Mot1-301 SUMO; S. cerevisiae Mot1-301 galactose growth, ATP luminescence, 24 h; -100 = growth of slx-deleted rescue strain; growth activity, percent, % at 42 µM; 2,300 tested, under 10 active; AID 493004;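 active means Signal drops as the depositor expects, and the fitted half-maximal dose is no more than ten times the top valid tested dose; inconclusive means Poor fit, or a flat curve whose signal drops by 30% to 70%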;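 further: more negative values mean stronger growth rescue toward the control strain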
Of the large screens only hits and unclear results are named; the others gave an inactive call (follow-up assays come after a bar, where shown). Hits are enriched below; roughly 7.2% of the tested compounds scored in any of these assays.

S=c1[nH]nc(-c2ccccn2)n1/N=C/c1ccccc1	Mot1-301 SUMO 368.9 | Mot1 SUMO dose inactive
COc1cccc(C(c2sc3nc(C)nn3c2O)N2CCc3ccccc3C2)c1 (centres undefined)	none
Cn1c(SCC(=O)Nc2cc([N+](=O)[O-])ccc2F)nnc1C(F)(F)F	none
Cc1cccc(N2C(=O)CSC2c2cccnc2)c1 (centres undefined)	Mot1-301 SUMO 686.5, ALR inh 99.0 | Mot1 SUMO dose inactive
COC(=O)c1ccc(NC(=O)CCN2C(=O)C3C4CCC(C4)C3C2=O)cc1 (centres undefined)	none
COc1cc(CNCCN2CCOCC2)ccc1OCc1ccccc1Cl	Mot1-301 SUMO 452.7 | Mot1 SUMO dose inactive
Cc1ccc(C(=O)OCC(=O)NCCC2=CCCCC2)cc1N	none
CCN=C1SC(CC(=O)Nc2sc(C)c(C)c2C(=O)OC)C(=O)N1CC (centres undefined)	none
Cc1c(C(=O)N2CCN(CCc3ccccc3)CC2)oc2ccccc12	Mot1-301 SUMO 707 | Mot1 SUMO dose inactive
O=C(Nc1ccccn1)c1sc2cccc(F)c2c1Cl	none (no result: Mot1-301 SUMO)
O=C(Nc1cccc(O)c1)C(Cc1ccccc1)N1C(=O)c2cccc3cccc(c23)C1=O (centres undefined)	Mot1-301 SUMO 855 | Mot1 SUMO dose inactive
CC(SC#N)C(=O)C12CC3CC(CC(C3)C1)C2 (centres undefined)	Mot1-301 SUMO 386.4 | Mot1 SUMO dose inactive
COc1ccc(NC(=O)NC(=O)c2cc(OCC(F)(F)F)ccc2OCC(F)(F)F)cc1	none
Cc1ccc(NC(=O)CSC2=Nc3ccccc3C3CC=NN23)c(C)c1 (centres undefined)	none
O=C(N/N=C/c1ccc(O)cc1O)c1ccncc1	none
Cc1ccccc1C(=O)/C=C1\NC(=O)CS1	Mot1-301 SUMO 367.9 | Mot1 SUMO dose inactive
Cc1ccc(-c2nc3c(=O)n(-c4ccccc4)c4c(c(=O)n(C)c(=O)n4C)c3o2)cc1	Mot1-301 SUMO 796 | Mot1 SUMO dose inactive
COc1cc(Nc2nc3ccccc3n3nnnc23)cc(OC)c1OC	none (no result: ALR inh)
O=C(Cc1sc(-c2ccccc2)nc1-c1ccccc1)Nc1ccccc1	none
O=C(CN1C(=O)NC2(CCOc3ccccc32)C1=O)c1ccc[nH]1 (centres undefined)	none
COc1ccc(C2NC(=O)c3ccccc3O2)cc1 (centres undefined)	Mot1-301 SUMO 529.0 | Mot1 SUMO dose inactive
CCS(=O)c1ccccc1C(=O)O (centres undefined)	Mot1-301 SUMO 391.5 (no result: ALR inh) | Mot1 SUMO dose inactive
NC(=O)c1cccc2cc3ccccc3cc12	Mot1-301 SUMO 625 | Mot1 SUMO dose inactive
Cc1cc(C(=O)CSc2ccccc2)cc(C)c1O	none
O=C(CCC1CCCN(C(=O)c2ccc3c(c2)OCO3)C1)NCc1ccc(F)c(F)c1 (centres undefined)	none
Cc1nc2c3ccccc3nc(NNC(=O)CCC(=O)N3CCCC(C)C3)n2n1 (centres undefined)	Mot1-301 SUMO 455 | Mot1 SUMO dose inactive
N#C/C(=C\Nc1ccc2c(c1)OCCO2)c1nc2ccccc2[nH]1	Mot1-301 SUMO 934.8 | Mot1 SUMO dose inactive
O=C(Cn1nc(-c2ccccc2)ccc1=O)NCc1ccc(F)cc1	none
COc1cc(C(=O)Oc2cccnc2)cc(OC)c1OC	Mot1-301 SUMO 481 | Mot1 SUMO dose inactive
Cc1cccc(NC(=S)NCc2ccc3c(c2)cc(C)n3C)c1C	none
Oc1c(Br)cc(Cl)cc1C=Nc1ccccc1Br	Mot1-301 SUMO 634 | Mot1 SUMO dose inactive
Nc1nc(-c2ccc(Cl)cc2)nc(-c2ccc(Cl)cc2)n1	Mot1-301 SUMO 941.9, AHR activator 69.5 (no result: ALR inh) | Mot1 SUMO dose inactive
CCN(CC)S(=O)(=O)c1ccc(C(=O)NCCc2cc3c(OC)ccc(OC)c3[nH]c2=O)cc1	Mot1-301 SUMO 438 | Mot1 SUMO dose inactive
COc1ccc(/C=C2\SC(=S)N(CCCC(=O)Nc3cc(C)on3)C2=O)cc1OC	Mot1-301 SUMO active | Mot1 SUMO dose inactive
O=C(CN1C(=O)NC2(CCCc3ccccc32)C1=O)NC1CCCCC1 (centres undefined)	none
Cc1ccc(NC(=S)N2CCN(Cc3ccc4c(c3)OCO4)CC2)c(C)c1	Mot1-301 SUMO 378 | Mot1 SUMO dose inactive
CC[C@H](C)[C@@H](C(=O)NCCCCCCCCCCC(=O)N1CCNCC1)n1cc(CCCCN=C(N)N)nn1	none
CCOC(=O)c1cnc2c(OC)cccc2c1N1CCN(c2ccccc2OC)CC1	Mot1-301 SUMO active | Mot1 SUMO dose inactive
COc1cc(COc2ccc3c(C)c(CC(=O)O)c(=O)oc3c2C)cc(OC)c1OC	Mot1-301 SUMO 627.6 | Mot1 SUMO dose inactive
CCC/C(=N\NC(=O)c1ccc(CSc2nncn2C)cc1)c1ccccc1	none
CC1(C)NS(=O)(=O)Oc2ccccc21	none
O=C(O)CSc1ccnc2cc(Cl)ccc12	none
CC(C)C(O)(C(=O)NNc1ccccc1)C(C)C	Mot1-301 SUMO 583.2 | Mot1 SUMO dose inactive
O=C(COC(=O)Cc1ccc(Br)cc1)NCC1CCCCC1	none
O=C(c1ccc2c(=O)n(Cc3ccccc3Cl)c(=S)[nH]c2c1)N1CCOCC1	Mot1-301 SUMO 422 | Mot1 SUMO dose inactive
Cc1c(O)ccc(/C=N/Nc2nc(-c3cccnc3)nc3ccccc23)c1O	none
Cc1c(C(=O)N2CCOCC2)c(S(=O)(=O)Nc2cccc(Br)c2)c(C)n1C	Mot1-301 SUMO 553.1 | Mot1 SUMO dose inactive
N[C@@H](Cc1ccc(O)c(I)c1)C(=O)O	Mot1-301 SUMO 640 | Mot1 SUMO dose inactive
CC(=O)NCCNC(=O)c1cccc(NS(=O)(=O)c2ccc3c(c2)OCCO3)c1	none
CCN(CC)CC(=O)Nc1ccc(Oc2ccc(NC(=O)CN(CC)CC)cc2)cc1	Mot1-301 SUMO 371 | Mot1 SUMO dose inactive
Cc1nc(C)c(C(=O)N2CCCC(C(=O)c3ccc(Cl)cc3C)C2)s1 (centres undefined)	none
O=C(Nc1nnc(-c2ccc3c(c2)OCCO3)o1)C1CCCCC1	none
CN(CC(=O)Nc1sccc1C#N)Cc1ccccc1	Mot1-301 SUMO 486.6 | Mot1 SUMO dose inactive
COc1ccc(CC(=O)N2CCN(c3ccc(F)cc3)CC2)cc1	none
Cc1cc(-c2nnc3sc(C4CCCCC4)nn23)n[nH]1	Mot1-301 SUMO 691 | Mot1 SUMO dose inactive
CCCCCCCCc1nc(SCC(C)=O)n[nH]1	Mot1-301 SUMO 698.7 | Mot1 SUMO dose inactive
O=C(O)c1cccc(N2C(=O)CSC2c2ccccc2)c1 (centres undefined)	none
Cc1[nH]n(-c2ccccc2)c(=O)c1/C=N/NC(=O)COc1ccccc1[N+](=O)[O-]	none
CC12CN3CC(C)(CN(C1)C3c1ccccc1F)C2 (centres undefined)	none
COc1ccccc1NC(=O)COC(=O)C1CCN(/C=C/C(=O)C(F)(F)F)CC1	none

Bioassay records: PubChem, several laboratories
